High-throughput results as filed in PubChem BioAssay.
FBA Mtb inh: Mtb fructose-bisphosphate aldolase inhibition | P9WQA3 | purified M. tuberculosis FBA, fluorescence read-out | inhibition, % at 1 µM | actives 2.3% (n = 360,000) | AID 588726; in the data active means inhibition above about 27%;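 further: 0% = vehicle and 100% = reference inhibitor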
Target sequence (P9WQA3 whole entry, looked up): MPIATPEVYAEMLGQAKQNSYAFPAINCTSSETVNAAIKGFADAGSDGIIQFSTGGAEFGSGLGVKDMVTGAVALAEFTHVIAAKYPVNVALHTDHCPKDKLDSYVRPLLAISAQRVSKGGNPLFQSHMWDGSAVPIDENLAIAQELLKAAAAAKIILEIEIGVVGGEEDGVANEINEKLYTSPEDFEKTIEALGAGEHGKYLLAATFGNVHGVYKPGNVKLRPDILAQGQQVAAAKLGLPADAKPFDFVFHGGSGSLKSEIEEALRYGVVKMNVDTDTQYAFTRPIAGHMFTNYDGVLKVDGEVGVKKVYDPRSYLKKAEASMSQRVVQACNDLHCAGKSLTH
Rv3671c inh: Rv3671c (M. tuberculosis) protease inhibition. actives 0.048% (n = 320,000). P9WHR9. inhibition, % at 5.96 µM; in the data active means inhibition above about 38%;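 further: extracellular domain of Rv3671c used as enzyme; 0% = enzyme with DMSO and 100% = no enzyme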
Mtb bLac sens: beta-lactam sensitization of Mtb H37Rv; M. tuberculosis H37Rv growth with meropenem, percent inhibition; inhibition, % at 25 µM; actives 0.27% (n = 330,000); call rule not given here;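 further: growth measured after seven days incubation then overnight dye step; 0% = bacteria only wells and 100% = bacteria with antibiotic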
Mtb UGM inh: Mtb UDP-galactopyranose mutase inhibition; purified UGM, fluorescence polarization probe displacement; inhibition, % at 10 µM; actives 0.06% (n = 320,000); AID 504406; in the data active means inhibition above about 10%, passing the limit was not always enough; inconclusive means no clear call, values can overlap the other calls
SSB-PriA inh: blocks PriA binding to SSB C-terminal tail. AlphaScreen SSBct-PriA binding, biotinylated peptide. inhibition, % at 33 µM. actives 0.6% (n = 430,000); in the data active means inhibition mostly above about 37%, no sharp cut-off; inactive means mostly below about 20%;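 further: plate controls were negative control peptide for no effect and reference peptide for full effect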
GDH-TPI inh: inhibits GDH-TPI coupling enzymes, artifact for Mtb FBA screen | inhibition, % at 4.8 µM | actives 1.2% (n = 360,000) | GDH-TPI coupled enzyme counterscreen, NADH absorbance | AID 588335; in the data active means inhibition above about 30%;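 further: 0% = DMSO wells and 100% = wells lacking the enzyme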
* hit, by the source's call; ? = inconclusive; nt = no result shown; + = active, no number; ! = not active in a repeat. Shown are actives, neighbours in structure and some others; about 3.2% of the full set was active somewhere.

SMILES | FBA Mtb inh | Rv3671c inh | Mtb bLac sens | Mtb UGM inh | SSB-PriA inh | GDH-TPI inh
Cc1csc(NC(=O)c2cc(=O)[nH]c3ccc(S(=O)(=O)N4CCOCC4)cc23)n1 | 46* | 1 | -6 | 3 | -14 | 6
CCOC(=O)/C(=C/c1c[nH]c2ccccc12)NC(C)=O | -2 | -1 | -11 | -4 | 11 | 38*
O=C1N=C(N2CCOCC2)S/C1=C/c1cccs1 | -2 | 8 | 40 | -2 | -8 | 34*
Cc1ccc(C(=O)N/C(=C\c2cccs2)c2nc3ccccc3[nH]2)cc1 | 0 | -9 | 3 | 0 | 2 | 44*
COc1cccc(CSc2nc(CC(=O)NCCC3=CCCCC3)cc(=O)[nH]2)c1 | nt | nt | nt | nt | -12 | nt
O=C(COC(=O)c1ccccc1Cl)NCc1cccs1 | 3 | nt | nt | nt | nt | -8
Cc1cc(C(=O)Nc2sc3c(c2C#N)CCC3)no1 | -4 | 1 | 19 | 2 | -15 | 13
O=C(NCc1cnn2ccccc12)c1ccc(Br)o1 | nt | nt | nt | nt | 6 | nt
C=CCN=c1scc(-c2ccccc2)n1N=Cc1ccccn1 | nt | nt | nt | nt | 46* | nt
COc1ccccc1NC(=O)NCCn1ccnc1-c1ncccn1 | nt | nt | nt | nt | 39* | nt
COCc1cc(C)n(CC(=O)N/N=C/c2ccc(-c3ccc(Cl)c(C(=O)O)c3)o2)c(=O)c1C#N | 5 | -2 | 3 | -3 | nt | 69*
N#Cc1nccnc1O[C@H]1CCN(C(=O)c2ccc(=O)[nH]c2)C1 | nt | nt | nt | nt | -9 | nt
COc1cc(=O)n(-c2ccc(C)cc2)nc1C(=O)Nc1ccccc1C(F)(F)F | nt | nt | nt | nt | -2 | nt
Cc1noc(C)c1CN1CCN(C(=O)c2cccc(Cl)c2)CC1 | nt | nt | nt | nt | -21 | nt
COc1cc2c(cc1OC)-c1cc(N3CCc4ccccc43)nc(=O)n1CC2 | 19 | -10 | -4 | 0 | -2 | 43*
COc1ccc(Cl)cc1-n1c(=S)sc2c(=O)[nH]c(SCC(=O)NCC3CCCO3)nc21 (stereo not given) | 0 | -8 | -5 | 1 | -16 | 38*
Cc1ccc(-c2c(C(=O)N/N=C/c3c[nH]c4ccccc34)nnn2-c2nonc2N)cc1 | 4 | 18 | 1 | -1 | nt | 47*
COc1cc2c3nnc(-c4ccc(F)cc4)c-3cn(Cc3cccc(C)c3)c2cc1OC | 11 | -20 | 4 | 9 | -2 | -12
CCn1cc(CN2CCC(C(=O)Nc3cccc(-c4cccc(F)c4)c3)CC2)cn1 | 1 | 4 | 1 | 1 | 39* | 0
Cc1ccnc2c1ccc1c(C)ccnc12 | 1 | -31 | 80 | -3 | 98* | 4
O=C(CCCn1nnnc1CN1CCOCC1)N1CCC(c2ccc(F)cc2)C1 (stereo not given) | 0 | -11 | -4 | 0 | 39* | 1
CCOC(=O)c1ccccc1NC(=O)c1cc2sccc2n1C | 7 | -7 | 20 | 1 | -7 | 32*
Clc1cccc(CSc2nccn2-c2ccccc2)c1 | 6 | 2 | 3 | 0 | 53* | -5
COCCN=c1scc(-c2ccccc2)n1N=Cc1c[nH]c2ccccc12 | nt | nt | nt | nt | 51* | nt
O=C(NC1CCCCCC1)c1cc(=O)[nH]c2ccc(S(=O)(=O)N3CCOCC3)cc12 | -3 | 7 | -3 | 0 | -6 | 6
SMILES | FBA Mtb inh | Rv3671c inh | Mtb bLac sens | Mtb UGM inh | SSB-PriA inh | GDH-TPI inh
O=C(Nc1ccccc1-c1nc2ccccc2o1)c1ccc(S(=O)(=O)N2CCc3ccccc3C2)cc1 | nt | nt | nt | nt | -20 | nt
CCn1c(C)cc(O)c(C(c2ccccn2)N2CCC(C)CC2)c1=O (stereo not given) | nt | nt | nt | nt | -9 | nt
Cc1ccc(-c2cc(C(=O)N3CCC(NC(=O)c4cccc(N(C)C)c4)CC3)[nH]n2)c(C)c1 | nt | nt | nt | nt | 48* | nt
COc1cc(OC)cc(-c2cc(N)n(S(=O)(=O)c3cccc4nsnc34)n2)c1 | -2 | -9 | 2 | -1 | 39* | 10
O=C1CCCC(=NNC(=O)c2sc3ccccc3c2Cl)C1 | nt | nt | nt | nt | 0 | nt
Cc1ccc(C(=O)NN=Cc2sccc2C)cn1 | nt | nt | nt | nt | -4 | nt
COc1ccc(-c2c(C#Cc3ccsc3)c3cc(-c4ccc5c(c4)OCO5)ccc3n2C)cc1 | 3 | -11 | 9 | -3 | -8 | 11
